Nrf2 inh – Nrf2 qHTS screen for inhibitors. A549 ARE-Fluc reporter, luciferase luminescence, 18-24 h. Potency, µM (highest dose often 46 µM), for the others: at the top dose activity change, negative = inhibition, actives largely listed as inhibitors. hit rate 2.1% among 360,000; also: % is scaled to controls: 0 for no effect and ±100 for the full control effect; nearly all actives have a fitted effect of over 60% in size
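Nrf2 function is reported as luminescence of an ARE-controlled luciferase in A549 cells. Compounds were tested at several concentrations, and a CellTiter-Fluor read on the same wells flagged cytotoxicity.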
mIDH1 inhibitor – qHTS for Inhibitors of mutant isocitrate dehydrogenase 1 (IDH1): qHTS. hit rate 0.093% among 390,000. AID 602179, 2012. Potency, µM (top dose mostly 76.6 µM), without a hit: top-dose activity change, negative = inhibition, actives largely listed as inhibitors. IDH1-R132H enzyme, NADPH consumption, diaphorase/resazurin fluorescence. Isocitrate dehydrogenase [NADP] cytoplasmic (Homo sapiens), O75874; also: % is scaled to controls: 0 for no effect and ±100 for the full control effect; nearly all actives have a fitted effect of over 65% in size
Target sequence (O75874 whole entry R132H, stated change not applied): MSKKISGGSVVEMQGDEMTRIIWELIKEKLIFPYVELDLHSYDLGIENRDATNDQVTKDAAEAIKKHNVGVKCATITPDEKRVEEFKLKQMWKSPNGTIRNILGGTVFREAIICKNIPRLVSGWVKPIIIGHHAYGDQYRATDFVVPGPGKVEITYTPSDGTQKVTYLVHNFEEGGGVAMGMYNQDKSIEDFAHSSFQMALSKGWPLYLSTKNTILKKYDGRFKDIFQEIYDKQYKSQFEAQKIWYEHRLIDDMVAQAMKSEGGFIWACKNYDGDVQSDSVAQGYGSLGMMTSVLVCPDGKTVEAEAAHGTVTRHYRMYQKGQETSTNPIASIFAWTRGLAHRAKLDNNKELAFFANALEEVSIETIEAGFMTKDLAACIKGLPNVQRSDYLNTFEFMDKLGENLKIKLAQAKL
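IDH1-R132H (0.5 ug/mL dispensed) in pH 7.5 Tris buffer was preincubated 30 min with compound, then given a substrate mix of 0.016 mM NADPH and 2 mM alpha-KG for 80 min at room temperature; remaining NADPH was read by diaphorase/resazurin fluorescence.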
Nrf2 ARE act – qHTS of Nrf2 Activators; AREc32 ARE-luciferase reporter (MCF7-derived line), luminescence, 24 h; Potency, µM (series often up to 46.1 µM), inactives show at the highest dose activation, actives largely listed as activators; hit rate 0.31% among 410,000; AID 624171, 2012; also: % of control where 0% means no effect; nearly all actives have a fitted effect of over 65% in size
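For detection, Steady-Glo was added and plates sat 30 min at RT; before that, AREc32_Fluc cells grown overnight in OPTI-MEM/5% FBS had been treated with 23 nL compound for 24 hr at 37 deg C.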
ELG1 repair inh – qHTS screen for small molecules that inhibit ELG1-dependent DNA repair in human embryonic kidney (HEK293T) cells expressing luciferase-tagged ELG1 | HEK293T ELG1-luciferase reporter, luminescence, 16 h; DNA damage induced by 5-fluorouridine | Potency, µM (doses to about 46.1 µM), without a hit: at the top dose activity change, negative = inhibition, hits mostly inhibitors | hit rate 2.3% among 330,000 | AID 504467, 2011; also: % is scaled to controls: 0 for no effect and ±100 for the full control effect; nearly all actives have a fitted effect of over 55% in size
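Quantitative HTS, concentration-response format. 2,000 cells/well co-treated with 5-fluorouridine and compound, 16 hr in 5% CO2 at 37 °C; ONE-Glo luminescence read after 30 min.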
A549 viability – Nrf2 qHTS screen for inhibitors: counterscreen for cytotoxicity | A549 ARE-Fluc cells, CellTiter-Fluor viability, 18-24 h | Potency, µM (titrated, usually from 46 µM), for inactives: top-dose activity change, negative = cytotoxicity, hits mostly inhibitors | hit rate 0.16% among 390,000 | AID 504648, 2011; also: % is scaled to controls: 0 for no effect and ±100 for the full control effect
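A549 ARE-Fluc cells in 5% FBS OPTI-MEM, 5000 cells/well, rested 2 h then exposed to compounds in concentration-response for 18-24 h at 37 °C. Viability by CellTiter-Fluor fluorescence (Ex 405/Em 525) after 30 min; luciferase luminescence (BugLite, 15 min, RT) read afterwards.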
ELG1 FLuc counter – qHTS screen for small molecules that inhibit ELG1-dependent DNA repair: Hit Confirmation in Cell-Based Luciferin Assay | shares compounds with ELG1 repair inh | cell-free firefly luciferase luminescence counter-screen, ViewLux | Potency, µM (titrated, usually from 46.1 µM), for the others: top-dose activity change, negative = inhibition, hits mostly inhibitors | hit rate 3% among 350 | AID 624247, 2012; also: % is scaled to controls: 0 for no effect and ±100 for the full control effect
ELG1-Luc inh – HTS assay for small molecules that inhibit ELG1-dependent DNA repair in human embryonic kidney (HEK293T) cells expressing luciferase-tagged ELG1: Hit Confirmation; Potency, µM (top dose mostly 46.1 µM), inactives show top-dose activity change, negative = inhibition, most hits filed as inhibitors; HEK293T ELG1-luciferase levels, luminescence; cells co-treated with 5-fluorouridine; shares compounds with ELG1 repair inh; hit rate 68% among 670; also: % is scaled to controls: 0 for no effect and ±100 for the full control effect; nearly all actives have a fitted effect of over 55% in size
ELG1-Luc MMS – confirmation of human ELG1 repair inhibitors, MMS stimulated | Potency, µM (series often up to 46.1 µM), without a hit: at the highest dose activity change, negative = inhibition, hits mostly inhibitors | HEK293T luciferase-tagged ELG1 level, MMS stimulated | hit rate 53% among 670 | shares compounds with ELG1 repair inh; also: % is scaled to controls: 0 for no effect and ±100 for the full control effect; nearly all actives have a fitted effect of over 60% in size
ELG1 5-FU – qHTS screen for small molecules that inhibit ELG1-dependent DNA repair: Hit Confirmation with 5FU Viability | shares compounds with ELG1 repair inh | cell viability with 5-FU, ELG1-dependent repair | Potency, µM (series often up to 46.1 µM), for the others: at the top dose activity change, negative = viability loss, actives largely listed as cytotoxic | 670 tested, under 10 active | AID 624250, 2012;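 also: ELG1-luc HEK293T cells cotreated with 5-fluorouridine at 10 µM final; viability measured 16 h after compound addition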
ELG1 MMS viab – qHTS screen for small molecules that inhibit ELG1-dependent DNA repair: Hit Confirmation with MMS Viability. AID 624251, 2012. Potency, µM (titrated, usually from 46.1 µM), inactives show at the top dose activity change, negative = viability loss, most hits filed as cytotoxic. hit rate 33% among 670. Cell viability with MMS, ELG1-dependent DNA repair. shares compounds with ELG1 repair inh;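 also: ELG1-luc HEK293T cells co-treated with 10 µM MMS; viability read 16 h after compound addition; % is scaled to controls: 0 for no effect and ±100 for the full control effect; nearly all actives have a fitted effect of over 60% in size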
ELG1 unstim viab – qHTS screen for small molecules that inhibit ELG1-dependent DNA repair: Hit Confirmation with Unstimulated Viability Assay; shares compounds with ELG1 repair inh; cell viability counter-screen, unstimulated, luminescence; Potency, µM (doses to about 45.9 µM), inactives show at the highest dose activity change, negative = loss of viability, most hits filed as cytotoxic; hit rate 8% among 900;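 also: compound exposure lasted 16 hours before reading; % is scaled to controls: 0 for no effect and ±100 for the full control effect; nearly all actives have a fitted effect of over 55% in size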
FLuc biochem – qHTS screen for small molecules that inhibit ELG1-dependent DNA repair: Hit Confirmation in Biochemical Luciferin Assay; shares compounds with ELG1 repair inh; purified firefly luciferase, luminescence counter-screen; Potency, µM (top dose mostly 57.5 µM), for inactives: at the top dose activity, negative = inhibition, most hits filed as inhibitors; hit rate 10% among 350; AID 624253, 2012; also: % is scaled to controls: 0 for no effect and ±100 for the full control effect
Starred values were filed as active, the others as inactive; ? = inconclusive; nt = no result given; [ ] = remark or other dose. An excerpt weighted towards active compounds, which were near 3.8% of everything screened. Calls follow the shape of the dose curve; as a rule, active = well fitted curve in the direction sought with a large enough effect; inconclusive = small, poorly fitted or top-dose-only effect, or another doubt; inactive = no such curve, though single readings can be large; an effect the other way counts as inactive or inconclusive. Potency is read from the fitted curve at half-maximal effect.

SMILES | Nrf2 inh | mIDH1 inhibitor | Nrf2 ARE act | ELG1 repair inh | A549 viability | ELG1-Luc inh | ELG1-Luc MMS | ELG1 5-FU | ELG1 MMS viab | ELG1 unstim viab | others
COc1ccccc1N1CCN(C(=O)CCCN2C(=O)c3cccc4cccc(c34)C2=O)CC1 | ? | 10% | 2% | 4.6µM* | -3% | 7.9µM* | ? | ? | -4% | ?
CC(=O)NNC(=S)NC(=O)c1ccc(C)cc1 | ? | -5% | -1% | 8% | 7% | nt | nt | nt | nt | nt
COc1ccccc1NC(=O)c1cc2c(CO)cnc(C)c2oc1=Nc1ccc(OC)c(OC)c1 | ? | -23% | 0% | 2.9µM* | -1% | 0.89µM* | ? | ? | ? | ?
Oc1ccc(Cl)cc1C1C=C(c2ccc3c(c2)OCO3)NC(c2ccc(Br)cc2)N1 (stereo not drawn) | 8% | nt | nt | nt | 0% | nt | nt | nt | nt | nt
N#Cc1cc(C(=O)c2ccccc2OCC(=O)Nc2ccccc2Cl)cn(C2CCCCC2)c1=O | -24% | 4% | 0% | ? | -5% | nt | nt | nt | nt | nt
CCOc1ccccc1-c1nc(-c2cccc(Br)c2)no1 | ? | 12% | 10% | ? | 18% | nt | nt | nt | nt | nt
C=CC[C@@H](CC(=O)N[C@H](CO)Cc1ccccc1)C(=O)NC[C@H](OC(=O)[C@@H](CC=C)Cc1ccc(F)cc1)c1ccccc1 | -12% | -12% | 4% | 4.6µM* | ? | ? | 10µM* | ? | 3% | -4%
Cc1[nH]n(-c2ccc(Br)cc2)c(=O)c1/C=N/NC(=O)c1ccccc1 | ? | -6% | 3% | ? | ? | nt | nt | nt | nt | nt
Cn1c(=O)c2[nH]c(CN(Cc3ccccc3)Cc3ccccc3)nc2n(C)c1=O | -25% | -2% | 0% | 4.1µM* | -5% | 7.9µM* | ? | -9% | ? | ?
Cc1ccc(NS(=O)(=O)c2cccc(F)c2)cc1C | 4% | nt | nt | nt | 7% | nt | nt | nt | nt | nt
O=C(CN1CCCN(Cc2ccccc2F)S1(=O)=O)Nc1ccc(F)c(Cl)c1 | -11% | -2% | 4% | nt | 4% | nt | nt | nt | nt | nt
COc1cc(C(=O)NCc2ccccc2)cc(Br)c1OC | -8% | 0% | 0% | 3.7µM* | -1% | ? | -6% | ? | 12% | 6%
O=C(Cn1cnc2cc([N+](=O)[O-])ccc2c1=O)Nc1cccc(S(=O)(=O)N2CCOCC2)c1 | -17% | 2% | 3% | 3.3µM* | -5% | ? | 28% | ? | -11% | ?
CCn1cc(C(=O)Nc2ccc3c(c2)OCCO3)c2cc(OC)c(OC)cc2c1=O | 7% | 20% | 0% | 5.8µM* | -5% | 7.1µM* | ? | ? | ? | ? | ELG1 FLuc counter=27%;FLuc biochem=-10%
COc1ccc(C2=NN(CC(=O)NCCCN(C)c3ccccc3)C(=O)CC2)cc1 | nt | 6% | 5% | nt | 1% | nt | nt | nt | nt | nt
CCOC(=O)COc1ccc2ccccc2c1/C=C/[N+](=O)[O-] | ? | 2% | ? | ? | ? | nt | nt | nt | nt | nt
Cc1cc(=O)oc2cc(OCC(=O)N3CCN(C(=O)C4COc5ccccc5O4)CC3)c(Cl)cc12 (stereo not drawn) | ? | -3% | 0% | ? | 0% | nt | nt | nt | nt | nt
COc1ccc(N2C(=O)CSC23C(=O)N(CC(=O)NC2CCCCC2)c2ccccc23)cc1 (stereo not drawn) | -1% | -10% | -1% | nt | -2% | nt | nt | nt | nt | nt
Cc1c(C)c2ccc(OCC(=O)N3CCN(C(=O)C4COc5ccccc5O4)CC3)cc2oc1=O (stereo not drawn) | ? | -1% | -1% | 1.8µM* | 9% | 4µM* | -18% | ? | -6% | ?
C/C(=N\NC(=S)Nc1cc(S(=O)(=O)N2CCOCC2)ccc1Cl)c1ccc(N2CCOCC2)cc1 | -15% | -13% | 0% | ? | -7% | nt | nt | nt | nt | nt
CCOc1ccc(Sc2cc(C(=O)NC(C)c3ccccc3)c3ccccc3n2)cc1 (stereo not drawn) | nt | -14% | 3% | nt | -1% | nt | nt | nt | nt | nt
CC(Sc1nc(N2CCOCC2)c2c(c1C#N)CC(C)(C)OC2)C(=O)Nc1ccccc1 (stereo not drawn) | ? | -3% | -1% | 2.9µM* | -1% | 1.8µM* | -11% | ? | ? | 8% | ELG1 FLuc counter=17%;FLuc biochem=1%
c1ccc(N2CCN(c3nc4ccccc4n4cnnc34)CC2)cc1 | ? | 9% | 3% | ? | -2% | nt | nt | nt | nt | nt
Cc1ccc(OCC(=O)Nc2cc(S(=O)(=O)N3CCOCC3)ccc2N2CCCC2)cc1 | 15% | 0% | 0% | ? | 5% | nt | nt | nt | nt | nt
COC1=C2C[C@@H](C)C[C@H](OC)[C@H](O)[C@@H](C)/C=C(\C)[C@H](OC(N)=O)[C@@H](OC)/C=C\C=C(/C)C(=O)NC(=CC1=O)C2=O | nt | nt | nt | nt | nt | 1.4µM* | 2µM* | ? | 14µM* | ?
CCC(=O)NC(c1cccc(C)c1)c1cc(Cl)c2cccnc2c1O (stereo not drawn) | 6% | nt | nt | nt | -10% | nt | nt | nt | nt | nt

Bioassay records from PubChem BioAssay.
